Experimental data reported in PubChem BioAssay AID504727 (Broad Institute, 2011).
Active and inactive are the calls of the source.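 How the source made its calls: active means fitted half-maximal concentration AC50 at or below ten times the highest valid tested dose, with signal falling as DNA is displaced (actives reach about 34 µM in these data); inconclusive means flat fit at moderate signal loss, or poor fit quality; inactive means the rest, including signal rising instead of falling.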

Test: acridine orange-DNA binding displacement – biochemical, fluorescence polarization, cherry-picked samples, set 2, artefact control for KSHV LANA DNA-binding inhibitor project, dose response (AID 504727)
Settings: series mostly up to 35 µM

Row | SMILES | AC50
1 | Nc1cc(N)nc(SCC(=O)N2CCCCC2)n1 | inactive
2 | O=C(CN1CC[C@@]2(O)CCCC[C@H]2[C@@H]1c1ccc(F)cc1)NCc1ccco1 | inactive
3 | O=C1/C(=C/c2ccco2)SC(=S)N1c1cccnc1 | inactive
4 | Cn1c(N)c(C(=O)COC(=O)c2ccc(Cl)c(S(=O)(=O)N3CCCC3)c2)c(=O)n(C)c1=O | inactive
5 | CCOC(=O)C1=C(O)/C(=C/c2cc(C)n(-c3ccccc3)c2C)N=C1C | inactive
6 | O=c1c2c(nc3cc(-c4ccc(F)cc4)[nH]n13)CCC2 | inactive
7 | O=C1c2ccccc2C(=O)N1Cc1ccc2c(c1)OCO2 | inactive
8 | Cc1cc(C)nc(SCC(=O)N/N=C/c2cc(C)n(-c3ccccc3C)c2C)n1 | inactive
9 | O=S(=O)(O)c1cccc2c(N=Nc3ccc(O)c4ncccc34)cccc12 | inactive
10 | O=C1CC(=O)N(Cc2ccco2)C(=O)N1 | inactive
11 | CCOC(=O)CN1NC2(CCCCCC2)NC1=S | inactive
12 | O=C(O)/C(=C\c1cccs1)Sc1nnc(-c2ccc(F)cc2)o1 | inactive
13 | O=C(O)c1cccc(-n2cccc2/C=C/[N+](=O)[O-])c1 | inactive
14 | Cc1ccc2c(c1)nnn2C1CCN(C(=O)c2cccs2)CC1 | inactive
15 | O=C(NC1(O)C(=O)c2ccccc2C1=O)c1c(Cl)cccc1Cl | inactive
16 | O=C(O)Cc1ccc(N=Nc2c(O)c(C(=O)O)cc3ccccc23)cc1 | inactive
17 | O=C(O)c1ccc2c(c1)[C@@H]1C=CC[C@@H]1[C@H](c1ccccn1)N2 | inactive
18 | O=C(CN1C(=O)NC2(CCCC2)C1=O)Nc1ccccc1-c1ccccc1 | inactive
19 | c1ccc2[nH]c3cc4ncnc4cc3nc2c1 | 11.7 µM (active)

Row | SMILES | AC50
20 | COc1cc(O)c(C(C)=O)c(CC(=O)O)c1 | inactive
21 | O=C(COC(=O)c1ccc([N+](=O)[O-])o1)NCCCc1ccccc1 | inactive
22 | Cc1cccc(N2C(=O)c3cccc4c(N)ccc(c34)C2=O)c1 | 4.82 µM (active)
23 | Cc1sc2nnn(CC(=O)N3CCN(C(=O)c4ccco4)CC3)c(=O)c2c1C | inactive
24 | CC(=O)O[C@@H]1[C@@H](OC(C)=O)[C@H](n2ccc3cc([N+](=O)[O-])ccc32)OC[C@@H]1OC(C)=O | inactive
25 | CC1(C)CCCN(C(=O)c2coc(=O)c(Br)c2)C1 | inactive
26 | Cc1ccc(-c2nnc(-c3ccc(NC(=O)c4ccco4)cc3)o2)cc1 | inactive
27 | Cc1c(C)n(Cc2ccccc2)c2ncnc(Cl)c12 | inactive
28 | O=C1CN=C(Nc2ccccc2Cl)N1Cc1ccc2c(c1)OCO2 | inactive
29 | COc1ccc(OC2CCN(S(=O)(=O)c3ccc(OC)cc3)CC2)cc1 | inactive
30 | CSc1ncccc1C(=O)OCCCC(=O)c1ccc(F)cc1 | inactive
31 | COc1cccc(NC(=O)N(CCN(C)C)C(C)c2cccnc2)c1 (stereo not drawn) | inactive
32 | CCN(CC(=O)Nc1ccc(OC)cc1)C(=O)c1cc([N+](=O)[O-])ccc1N1CCOCC1 | inactive
33 | CNc1c2cccc(C)c2nc2c(C(=O)NCCN(C)C)cccc12 | 6.16 µM (active)
34 | COC(=O)c1cccc(COC(=O)c2ccccc2NC(=O)c2ccco2)c1 | inactive
35 | OCCN(CCO)c1nc(N2CCCCC2)c2nc(N(CCO)CCO)nc(N3CCCCC3)c2n1 | 8.59 µM (active)
36 | O=C(/C=C/c1ccco1)Nc1ccccc1C(=O)Nc1cccc(C(=O)O)c1 | inactive
37 | COc1ccccc1CNC(=O)C(=O)NCC1CCCN1S(=O)(=O)c1cccs1 (stereo not drawn) | inactive
38 | CCNC(=O)COC(=O)c1cccc(Br)c1 | inactive
